The structures appear in SMILES notation.
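Note: lysate desalted by size exclusion to strip endogenous ATP, peptide intensities built from DIA-NN precursor signals, and peptides missing any value discarded before comparison.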

This test has as its target T1, UniProt P0AES0.
T1 sequence (whole entry): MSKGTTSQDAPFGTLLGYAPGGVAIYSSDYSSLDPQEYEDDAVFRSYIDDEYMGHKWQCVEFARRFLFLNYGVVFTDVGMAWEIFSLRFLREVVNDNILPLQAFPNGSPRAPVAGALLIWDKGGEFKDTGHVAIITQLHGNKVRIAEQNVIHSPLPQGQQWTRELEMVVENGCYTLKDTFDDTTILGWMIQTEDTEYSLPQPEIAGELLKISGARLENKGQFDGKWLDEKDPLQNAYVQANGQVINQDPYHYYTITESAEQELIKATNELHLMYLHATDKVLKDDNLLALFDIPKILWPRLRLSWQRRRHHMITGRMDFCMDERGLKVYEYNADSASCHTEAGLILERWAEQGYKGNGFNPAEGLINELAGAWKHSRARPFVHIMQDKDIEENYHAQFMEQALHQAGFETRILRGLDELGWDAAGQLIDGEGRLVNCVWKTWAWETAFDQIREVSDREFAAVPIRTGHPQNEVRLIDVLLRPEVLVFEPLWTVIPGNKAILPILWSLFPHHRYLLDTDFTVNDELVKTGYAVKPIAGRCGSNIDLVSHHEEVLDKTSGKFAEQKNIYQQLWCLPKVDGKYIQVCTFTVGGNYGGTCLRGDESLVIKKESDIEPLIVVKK
Description: log2 fold change of tryptic peptide abundance, ligand vs vehicle (limited proteolysis) (log2 ratio); higher = more trypsin-susceptible (destabilized). Particulars: peptide sequence: TGYAVKPIAGR; peptide start residue: 528; ligand concentration: 5 mM; sample: E. coli desalted lysate; replicate design: treated before aliquoting. As for the experimental part:
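HT-PELSA: desalted E. coli K-12 BW25113 lysate (with 12 mM MgCl2) incubated with 5 mM ATP (pH 7) or water for 30 min at 25 C, then a 4 min trypsin pulse at 22 C. Peptides were quantified by DIA-MS (4 replicates). Value is the peptide log2 fold change (treated/control); negative = stabilized. Scale: negative = ligand-stabilized region.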
On to `Nc1ncnc2c1ncn2[C@@H]1O[C@H](COP(=O)(O)OP(=O)(O)OP(=O)(O)O)[C@@H](O)[C@H]1O` [adenosine 5'-triphosphate], for which the log2 fold change is -1.49.

(Values after the supplement of paper PMC12819154, “High-throughput peptide-centric local stability assay extends protein–ligand identification to membrane proteins, tissues and bacteria” (Nature Structural & Molecular Biology, 2025).)
